FEN1 inhibitor: qHTS Assay for the Inhibitors of Human Flap endonuclease 1 (FEN1) | Potency, µM (titrated, usually from 114 µM), for inactives: top-dose activity change, negative = inhibition, hits mostly inhibitors | Recombinant FEN1 flap cleavage, fluorescence, 15 min | P39748 | 390,000 compounds, 0.35% hits; note: % is set by controls: 0 for no effect and ±100 for the full control effect; nearly all actives have a fitted effect of over 65% in size
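Potency values derive from four-parameter Hill fits of normalized qHTS data. The reaction used 10 nM FEN1 preincubated 15 min at room temperature with compound, then 50 nM DNA substrate, read at 0 and 15 min.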
POLK inh: qHTS for Inhibitors of Polymerase Kappa. DNA polymerase kappa (Homo sapiens), Q9UBT6. Potency, µM (series often up to 107 µM), inactives show at the top dose activity, negative = inhibition, actives largely listed as inhibitors. purified Pol kappa, fluorescent DNA synthesis assay, 10 min. AID 588579, 2011. 400,000 compounds, 0.53% hits; note: % is set by controls: 0 for no effect and ±100 for the full control effect
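Pol kappa 10 nM + cpd, 15 min RT; start w/ substrate 50 nM final; fluorescence kinetic read, 0 and 10 min. Neg ctrl: buffer, no enzyme.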
Pol eta inh: qHTS for Inhibitors of Polymerase Eta. DNA polymerase eta (Homo sapiens), Q9Y253. recombinant Pol eta, fluorescent DNA replication assay. Potency, µM (doses to about 114 µM), inactives show at the highest dose activity change, negative = inhibition, hits mostly inhibitors. 390,000 compounds, 1.2% hits. AID 588591, 2011; note: % is set by controls: 0 for no effect and ±100 for the full control effect
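Pol eta at 10 nM preincubated with compounds 15 min at room temperature; reaction started with fluorescent substrate (50 nM final) and read kinetically at 0 and 10 min.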
Pol iota inh: qHTS for Inhibitors of Polymerase Iota; DNA polymerase iota (Homo sapiens), Q9UNA4; Pol iota fluorescent replication assay, 10 min; Potency, µM (top dose mostly 115 µM), for inactives: at the top dose activity, negative = inhibition, hits mostly inhibitors; 390,000 compounds, 1% hits
Target sequence (Q9UNA4 whole entry, looked up): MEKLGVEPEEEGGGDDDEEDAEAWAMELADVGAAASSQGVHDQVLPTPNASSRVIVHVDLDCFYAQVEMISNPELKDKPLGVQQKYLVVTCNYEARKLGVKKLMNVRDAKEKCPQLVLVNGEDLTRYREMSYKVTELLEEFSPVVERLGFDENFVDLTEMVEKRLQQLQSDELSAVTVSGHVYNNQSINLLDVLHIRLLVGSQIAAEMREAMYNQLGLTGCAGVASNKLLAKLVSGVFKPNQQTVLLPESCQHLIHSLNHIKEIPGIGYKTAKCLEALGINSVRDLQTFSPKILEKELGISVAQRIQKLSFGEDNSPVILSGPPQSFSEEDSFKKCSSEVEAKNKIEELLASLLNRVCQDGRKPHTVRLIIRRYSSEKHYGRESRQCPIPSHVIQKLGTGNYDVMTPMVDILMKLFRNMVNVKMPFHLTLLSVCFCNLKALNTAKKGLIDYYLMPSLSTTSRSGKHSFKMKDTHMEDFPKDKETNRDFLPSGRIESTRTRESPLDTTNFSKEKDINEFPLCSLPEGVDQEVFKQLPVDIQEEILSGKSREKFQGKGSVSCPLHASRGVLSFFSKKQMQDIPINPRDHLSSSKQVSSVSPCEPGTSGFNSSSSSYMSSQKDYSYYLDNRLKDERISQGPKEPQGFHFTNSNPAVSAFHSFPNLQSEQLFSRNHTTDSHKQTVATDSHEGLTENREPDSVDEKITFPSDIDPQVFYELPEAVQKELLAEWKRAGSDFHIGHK
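Fluorescent replication assay read twice, at 0 min and 10 min after adding 50 nM (final) substrate. Enzyme (10 nM) and compounds were first incubated 15 min at room temperature; enzyme-free buffer wells were negative controls.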
POLB inh: qHTS Assay for Inhibitors of DNA Polymerase Beta | 340,000 compounds, 1.3% hits | Pol beta primer extension/strand displacement, fluorescence kinetic | Potency, µM (series often up to 114 µM), inactives show at the highest dose activity change, negative = inhibition, hits mostly inhibitors | AID 485314, 2010; note: % is set by controls: 0 for no effect and ±100 for the full control effect
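Curves were derived by four-parameter Hill fits of normalized qHTS data. The kinetic fluorescent primer-extension read was taken at 0 and 10 min after 50 nM substrate, following a 15 min room-temperature preincubation of 10 nM enzyme with compounds.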
WRN helicase inh: qHTS for Inhibitors of WRN Helicase; WRN helicase unwinding, fluorescent forked duplex, kinetic; Potency, µM (highest dose often 114 µM), for inactives: at the top dose activity change, negative = inhibition, hits mostly inhibitors; 360,000 compounds, 0.46% hits; AID 651768, 2012; note: % is set by controls: 0 for no effect and ±100 for the full control effect; nearly all actives have a fitted effect of over 55% in size
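WRN at 20 nM final was preincubated with compound for 15 min at room temperature; reaction started with 100 nM forked duplex oligonucleotide carrying fluorophore and quencher plus 2 mM ATP (final). Unwinding followed kinetically by red fluorescence (ex 525/em 598 nm).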
An asterisk follows results filed as active; ? = inconclusive; . = not tested or not shown; ! = a repeat was not active; [ ] = dose if it differs, or a comment. An excerpt weighted towards active compounds, which were near 2.4% of everything screened. Calls come from the whole dose curve; as a rule, active = well fitted curve in the direction sought with a large enough effect; inconclusive = small, poorly fitted or top-dose-only effect, or another doubt; inactive = no such curve, though single readings can be large; an effect the other way counts as inactive or inconclusive. Potency is the fitted concentration of half-maximal effect.

SMILES	FEN1 inhibitor	POLK inh	Pol eta inh	Pol iota inh	POLB inh	WRN helicase inh
Cn1c(=O)c(C(=O)COC(=O)c2cc(C3CC3)nc3ccccc23)c(N)n(Cc2ccccc2)c1=O	?	-7%	-4%	5%	32%	-2%
O=C(CSc1ccc(-c2nc3ccccc3[nH]2)cn1)Nc1ccc(S(=O)(=O)NC2CC2)cc1	5%	-9%	?	?	18µM*	3%
CCCCCCCCCC[Si](C)(C)CCC(=O)N[C@@H](Cc1ccc(C)cc1)c1ccccc1	-4%	7%	.	18%	.	.
O=C1C(Cl)=C(N2CCN(c3ccccc3[N+](=O)[O-])CC2)C(=O)c2ccccc21	2%	-6%	?	7.9µM*	28%	-27%
CCCCN1CCC[C@H]1CNC(=O)c1cc(C#N)c2ccccc2c1OC	.	14%[60.1 µM]	.	.	.	.
O=C(N/N=C/c1ccc(OC(=O)c2ccccc2)cc1)c1cccnc1	-28%	-33%	?	?	50µM*	56µM*
Cc1ccc(NC2=C(NCCO)C(=O)c3ccccc3C2=O)cc1	-11%	-18%	-12%	20µM*	-12%	-13%
O=C1CC(c2ccc(O)cc2)Oc2cc(O)ccc21 (configuration not stated)	11%	-8%	-4%	8%	.	0%
CCOC(=O)c1c(C)n(-c2ccc(OC)cc2)c2ccc(OC(=O)COc3ccccc3)cc12	7%	-4%	-23%	16%	-10%	.
O=C(CSc1nnc(-c2ccc(OC(F)F)cc2)o1)NC(=O)NCc1ccco1	6%	-29%	?	79µM*	45µM*	-11%[11.6 µM]
COc1cccc2cc(C(=O)Oc3ccccc3)c(=O)oc12	-5%	-13%	?	0%	89µM*	-9%
CCC1C/C(=C\c2cccnc2)C(=O)/C(=C/c2cccnc2)C1 (configuration not stated)	-6%	-6%	11µM*	22µM*	0%	?
COc1cccc(NC(=O)CSc2nc(C3CC3)nc3ccccc23)c1	-8%	3%	40µM*	?	-2%	-10%[11.6 µM]
COc1ccc(CN2CCC(Oc3cc(C(=O)NC4CC4)ccc3OC)CC2)c(O)c1	-12%	?	-5%	79µM*	3%	-4%[11.6 µM]
CCc1ccc(S(=O)(=O)c2nnn3c2nc(Nc2cccc(C)c2C)c2sccc23)cc1	16%	-4%	-12%	4%	4%	.
CC(C)C[C@H](NC(=O)[C@H](Cc1cnc[nH]1)NC(=O)[C@@H](N)Cc1cnc[nH]1)C(=O)NCC(=O)NCC(=O)N[C@@H](C)C(=O)N[C@@H](CCCCN)C(=O)N[C@@H](CCC(N)=O)C(=O)N[C@@H](C)C(=O)NCC(=O)N[C@@H](CC(=O)O)C(=O)N[C@H](C(=O)O)C(C)C	.	16%[60.1 µM]	.	.	.	.
O=C1C=CC(=O)N1c1ccc2ccccc2c1	-2%	-12%	-16%	14%	.	50µM*
Cc1ccc(S(=O)(=O)N2CCN(c3nc(-c4ncccn4)nc4ccccc34)CC2)cc1	-2%	0%	.	36%	.	.
COc1ccc(/C=C2/SC(=S)N(CCC(=O)O)C2=O)cc1	-12%	-13%	-9%	-5%[58.9 µM]	22%	-18%
Cn1c(N)c(C(=O)COC(=O)CNC(=O)c2ccccc2)c(=O)n(C)c1=O	9%	-10%	-20%	102%	.	2%
NC(C(=O)O)c1ccc(P(=O)(O)O)cc1 (configuration not stated)	.	5%[19.4 µM]	.	.	.	.
Cc1c(OCC(=O)NC(Cc2ccc(Cl)cc2)C(=O)O)ccc2c1oc(=O)c1ccccc12 (configuration not stated)	?	-17%	50µM*	5%	0%	0%[11.6 µM]

From PubChem BioAssay
